Data: PubChem BioAssay (NCATS)
Inconclusive results are not listed. Activity calls are given as the source filed them. Calls follow the shape of the dose curve; as a rule, active = well fitted curve in the direction sought with a large enough effect in the signal ratio, with a control signal flat (not every such curve was filed as active); inconclusive = small, poorly fitted or top-dose-only effect, or effect the other way, or a change in a side signal; inactive = no such curve, though single readings can be large or run the other way; the % refers to the signal ratio.

molecular target: Peroxisome proliferator-activated receptor gamma (Homo sapiens) (UniProt P37231); assay: qHTS assay for small molecule agonists of peroxisome proliferator-activated receptor gamma signaling (AID 588536); settings: HEK293 PPARg-UAS-bla, beta-lactamase ratio, 16 h, percent of rosiglitazone response, DMSO as zero; series mostly up to 76.7 µM
Excerpt: NIH Chemical Genomics Center [NCGC] U.S. Environmental Protection Agency [EPA] National Institutes of Environmental Health Sciences [NIEHS] National Toxicology Program [NTP] NCGC Assay Overview The Peroxisome proliferator-activated receptors (PPARs) are lipid-activated transcription factors of the nuclear receptor superfamily with three distinct subtypes namely PPAR alpha, PPAR delta (also called PPAR beta) and PPAR gamma. All these subtypes heterodimerizes with Retinoid X receptor (RXR) and these heterodimers regulate transcription of various genes. PPAR-gamma (glitazone receptor) agonists have been used in the treatment of type 2 diabetes and dyslipidaemia. It is involved in the regulation of glucose and lipid metabolism. PPAR-gamma activates certain genes like Paraoxonase 1 which is responsible for hydrolyzing organophosphates. PPAR-gamma agonists may also be therapeutically important in the treatment of coronary artery disease, obesity and cancer and atherosclerosis.
NCGC Assay Protocol Summary Using a beta-lactamase reporter-gene under control of Peroxisome Proliferator-Activated-gamma (PPAR-gamma) response element, a cell-based assay [GeneBLAzer PPAR-gamma-UAS-bla assay developed by Invitrogen] was used to measure PPAR-gamma ligands signaling. GeneBLAzer PPAR-gamma-UAS-bla-HEK293 cells were used with assay medium containing 1% charcoal/dextran treated FBS. The assay was performed in clear bottom black Greiner 1536-well plates. Rosiglitazone was used in the screen as the positive control. Library compounds were measured for their ability to stimulate the reporter gene activity. Compounds were screened in a titration series in 1536-well format. The fluorescence intensity (405 nm excitation, 460/530 nm emission) was measured using an EnVision plate reader. Data was normalized relative to Rosiglitazone control (2 uM, 100%), and DMSO only wells (basal, 0%). Concentration-response titration points for each compound were fitted to the Hill equation yielding concentrations of half-maximal stimulation (EC50) and maximal response (efficacy) values. qHTS protocol for PPAR-gamma beta-lactamase assay in agonist mode [Step] [Parameter] [Value] [Description] 1. Reagent; 6 uL; 3000 cells/well 2. Incubation; 37 C for 6 - 6.5 hrs 3. Compounds; 23 nL; 0.59 nM to 92 uM 4. Controls (Rosiglitazone); 23 nL, - One column with dose response, start 19 uM, 1:3 dilutions in duplicates - Final concentrations of 2 uM and 0.5 uM in two columns 5. Incubation; 37 C for 16 hrs 6. Detection reagent; 1 uL of CCF4-dye 7. Incubation; RT for 2 hrs 8. Detection; Fluorescence; Envision plate reader

Chain of Peroxisome proliferator-activated receptor gamma (Homo sapiens) (P37231 whole entry, looked up): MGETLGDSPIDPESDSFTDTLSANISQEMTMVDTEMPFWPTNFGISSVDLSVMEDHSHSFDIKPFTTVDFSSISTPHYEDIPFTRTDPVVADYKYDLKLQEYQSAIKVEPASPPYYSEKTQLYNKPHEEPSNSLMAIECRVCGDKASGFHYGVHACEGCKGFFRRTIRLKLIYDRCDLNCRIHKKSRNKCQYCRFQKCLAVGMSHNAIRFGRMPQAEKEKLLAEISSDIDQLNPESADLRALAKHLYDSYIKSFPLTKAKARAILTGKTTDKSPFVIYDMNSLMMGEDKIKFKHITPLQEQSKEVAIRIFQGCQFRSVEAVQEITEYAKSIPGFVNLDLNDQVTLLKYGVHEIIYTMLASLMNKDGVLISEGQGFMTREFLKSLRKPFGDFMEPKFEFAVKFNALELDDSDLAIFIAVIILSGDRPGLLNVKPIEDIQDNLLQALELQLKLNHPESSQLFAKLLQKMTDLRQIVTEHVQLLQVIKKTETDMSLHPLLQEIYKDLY

**Q.** How did the outcome turn out when `c1ccc(N=Nc2ccccc2)cc1` was run?
**A.** Its outcome is “inactive”.

**Q.** With `COc1ccc(C=O)cc1OC` as the compound, how does the outcome read?
**A.** Its outcome is “inactive”.

**Q.** How did the outcome turn out when `CNC(=O)O/N=C/C(C)(C)SC` was run?
**A.** Its outcome is “inactive”.

**Q.** With `C=CC(=O)OCC` as the compound, how does the outcome read?
**A.** The outcome was “inactive”.

**Q.** Which outcome does the source give for `CCCOC(=O)c1ccccc1C(=O)OCCC` here?
**A.** The outcome was “inactive”.

**Q.** With `COC(=O)NC(=S)Nc1ccccc1NC(=S)NC(=O)OC` as the compound, how does the outcome read?
**A.** Its outcome is “inactive”.

**Q.** Which outcome does the source give for `Cc1ccc2ccccc2c1` here?
**A.** Its outcome is “inactive”.

**Q.** For `[O-][Br+2]([O-])O`, which outcome is on record?
**A.** The outcome was “inactive”.

**Q.** For `COP(=S)(OC)Oc1ccc([N+](=O)[O-])cc1`, which outcome is on record?
**A.** Its outcome is “inactive”.

**Q.** Which outcome does the source give for `CNC(=O)Oc1ccccc1OC(C)C` here?
**A.** Its outcome is “inactive”.

**Q.** For `N#Cc1c(Cl)cccc1Cl`, which outcome is on record?
**A.** Its outcome is “inactive”.

**Q.** How did the outcome turn out when `BrCCBr` was run?
**A.** The outcome was “inactive”.

**Q.** Which outcome does the source give for `CC(O)CCl` (stereo not given) here?
**A.** Its outcome is “inactive”.

**Q.** How did the outcome turn out when `OCC(Br)CBr` (stereo not given) was run?
**A.** The outcome was “inactive”.

**Q.** `CCCCCCCC(=O)Cl` was tested. Which outcome did it give?
**A.** Its outcome is “inactive”.

**Q.** How did the outcome turn out when `CCSC(=O)Cl` was run?
**A.** Its outcome is “inactive”.

**Q.** How did the outcome turn out when `CCC[CH2][Sn]([Cl])([Cl])[Cl]` was run?
**A.** Its outcome is “inactive”.

**Q.** `ClC(Cl)=C(Cl)Cl` was tested. Which outcome did it give?
**A.** Its outcome is “inactive”.

**Q.** Which outcome does the source give for `C=CCc1ccc2c(c1)OCO2` here?
**A.** The outcome was “inactive”.

**Q.** `O=[N+]([O-])c1cccc2ccccc12` was tested. Which outcome did it give?
**A.** Its outcome is “inactive”.

**Q.** For `CCOP(=S)(OCC)Oc1ccc([N+](=O)[O-])cc1`, which outcome is on record?
**A.** Its outcome is “inactive”.

**Q.** `CC(C)(C)C(=O)C(Oc1ccc(Cl)cc1)n1cncn1` (stereo not given) was tested. Which outcome did it give?
**A.** The outcome was “inactive”.

**Q.** With `CCCCOCCOP(=O)(OCCOCCCC)OCCOCCCC` as the compound, how does the outcome read?
**A.** The outcome was “inactive”.

**Q.** How did the outcome turn out when `CCCCCCCCCc1ccc(O)cc1` was run?
**A.** Its outcome is “inactive”.

**Q.** How did the outcome turn out when `ClCBr` was run?
**A.** The outcome was “inactive”.

**Q.** How did the outcome turn out when `Clc1ccc2ccccc2c1` was run?
**A.** Its outcome is “inactive”.

**Q.** How did the outcome turn out when `CNC(=O)CSP(=S)(OC)OC` was run?
**A.** The outcome was “inactive”.

**Q.** For `CCC(=O)Nc1ccc(Cl)c(Cl)c1`, which outcome is on record?
**A.** The outcome was “inactive”.

**Q.** `COc1nc(NC(C)C)nc(NC(C)C)n1` was tested. Which outcome did it give?
**A.** The outcome was “inactive”.

**Q.** `CC(C)Nc1nc(Cl)nc(NC(C)C)n1` was tested. Which outcome did it give?
**A.** The outcome was “inactive”.

**Q.** `CC(C)(C)OOC(C)(C)C` was tested. Which outcome did it give?
**A.** The outcome was “inactive”.

**Q.** How did the outcome turn out when `C=CC(C)=O` was run?
**A.** Its outcome is “inactive”.

**Q.** For `C[N+](C)(C)Cc1ccccc1`, which outcome is on record?
**A.** Its outcome is “inactive”.

**Q.** For `Nc1c(Cl)c(Cl)nc(C(=O)O)c1Cl`, which outcome is on record?
**A.** Its outcome is “inactive”.

**Q.** `CC(C)OC(=O)Nc1cccc(Cl)c1` was tested. Which outcome did it give?
**A.** Its outcome is “inactive”.

**Q.** Which outcome does the source give for `C1CCC2CCCCC2C1` (stereo not given) here?
**A.** The outcome was “inactive”.

**Q.** How did the outcome turn out when `COC1=CC(=O)OC(CCc2ccccc2)C1` (stereo not given) was run?
**A.** The outcome was “inactive”.

**Q.** With `O=NN(CCO)CCO` as the compound, how does the outcome read?
**A.** The outcome was “inactive”.

**Q.** How did the outcome turn out when `Oc1ccc(Cl)cc1Cl` was run?
**A.** The outcome was “inactive”.

**Q.** For `C=C(C)C(=O)OCC1CO1` (stereo not given), which outcome is on record?
**A.** The outcome was “inactive”.
